Bioassay records: PubChem, National Center for Advancing Translational Sciences (NCATS)
The list is not random: actives were taken first. Their share in the collection is about 10%.
NPR1 antag: blocks ANP-stimulated signaling of human Npr1 receptor; Potency, µM (highest dose often 46.3 µM), inactives show at the top dose activity change, negative = inhibition, usual class: inhibitors; HEK293 hNpr1 GloSensor cGMP, ANP-stimulated luminescence; P16066; 76,000 tested, 1.6% active; calls by dose curve; further: nearly all actives have a fitted effect of over 60% in size
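HEK293 cells stably expressing human Npr1 and cGMP GloSensor pGS-40F, loaded 2 h with 2% GloSensor reagent, given compound 30 min at room temperature. Luminescence read before and 20 min after 0.1 nM hNppA.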
Luciferase inh: Photinus pyralis luciferase inhibition. 76,000 tested, 2.5% active. AID 1347043. P08659. Potency, µM (series often up to 115 µM), hits mostly inhibitors. purified P. pyralis luciferase, luminescence, biochemical; further: nearly all actives have a fitted effect of over 65% in size
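Purified 10nM P. pyralis luciferase with 10uM D-luciferin and 10uM ATP in 50mM Tris acetate pH 7.5, 10mM Mg acetate, 0.01% Tween-20, 0.05% BSA. qHTS titration; luminescence read by CCD imager.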
3T3 cytotox: cytotoxic compounds in NIH 3T3 cells. NIH 3T3 viability, CellTiter-Glo ATP luminescence, 48-72 h. Potency, µM (doses to about 96.7 µM), for inactives: top-dose activity change, negative = cytotoxicity, most hits filed as inhibitors. 94,000 tested, 4.3% active. AID 1345082; further: nearly all actives have a fitted effect of over 55% in size
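Cells were seeded at 400 per well, treated with pin-transferred compound, and kept 48 or 72 hr at 37 °C before CellTiter-Glo addition and luminescence imaging of cellular ATP.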
GPT2 inh: GPT2 alanine aminotransferase inhibition | Q8TD30 | Recombinant GPT2, coupled pyruvate oxidase/HRP Amplex Red fluorescence | Potency, µM (highest dose often 57.7 µM), inactives show at the highest dose activity change, negative = inhibition, hits mostly inhibitors | 100,000 tested, 0.25% active; further: nearly all actives have a fitted effect of over 60% in size
Target sequence (Q8TD30 whole entry, looked up): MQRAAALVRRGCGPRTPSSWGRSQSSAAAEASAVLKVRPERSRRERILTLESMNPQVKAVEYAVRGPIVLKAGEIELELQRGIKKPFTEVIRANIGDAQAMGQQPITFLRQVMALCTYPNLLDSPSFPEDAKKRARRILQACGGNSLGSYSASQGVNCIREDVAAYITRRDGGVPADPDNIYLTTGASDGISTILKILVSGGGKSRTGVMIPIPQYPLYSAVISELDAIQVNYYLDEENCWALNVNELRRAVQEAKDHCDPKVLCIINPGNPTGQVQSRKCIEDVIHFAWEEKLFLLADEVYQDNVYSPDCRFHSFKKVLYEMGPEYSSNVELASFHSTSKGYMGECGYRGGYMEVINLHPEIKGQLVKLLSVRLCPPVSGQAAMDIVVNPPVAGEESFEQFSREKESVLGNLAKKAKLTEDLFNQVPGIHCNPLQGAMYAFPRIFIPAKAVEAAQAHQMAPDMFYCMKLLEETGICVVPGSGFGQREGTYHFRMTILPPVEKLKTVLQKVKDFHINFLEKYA
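Fluorescence of coupled pyruvate oxidase/HRP/Amplex Red system (50uM Amplex, 30 min, dark) reports pyruvate formed by GPT2. Enzyme reaction: 10ng/uL GPT2, 2mM L-alanine, 250uM a-KG, 30 min room temperature, pH 7.5; 50uM AOA control.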
HEK cytotox: kills HEK 293 cells. HEK 293 viability, ATP luminescence (CellTiter-Glo), 48-72 h. Potency, µM (series often up to 115 µM), for the others: at the highest dose activity change, negative = cytotoxicity, actives largely listed as inhibitors. 94,000 tested, 6.6% active. AID 1345083; further: nearly all actives have a fitted effect of over 60% in size
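ATP-coupled CellTiter-Glo luminescence served as viability read-out, recorded 10 min after reagent addition at room temperature. HEK 293 cells, 250 cells/well, had been incubated with pintool-transferred compound for 48 or 72 hr at 37 degree Celsius.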
The depositor's hits bear a star; [ ] = dose if it differs, or a comment. Unless noted, the call rests on the fitted dose curve; in most records, active means well fitted curve in the direction sought with a large enough effect; inconclusive means small, poorly fitted or top-dose-only effect, or another doubt; inactive means no such curve, though single readings can be large; an effect the other way counts as inactive or inconclusive. On the % scale 0 is the no-effect control and ±100 the full control effect; potency means the concentration at half of the fitted maximal effect.

Results for COc1ccc(-c2cnc3n[nH]c(-c4ccccc4)c3n2)cc1 ?
NPR1 antag: -1.4%[70.6 µM]; Luciferase inh: inactive; 3T3 cytotox: 79.4µM*; GPT2 inh: -0.9%[88.5 µM]; HEK cytotox: 89.1µM*

What do the screens show for `COc1ccccc1Oc1ncccc1CNC(=O)Nc1cccc(C#N)c1`?
NPR1 antag: 4.3%; Luciferase inh: inactive; 3T3 cytotox: 31.6µM*; GPT2 inh: -2.2%; HEK cytotox: inconclusive

What do the screens show for `Fc1ccc(OC2CNC2)cc1`?
3T3 cytotox: -6.3%[174 µM]; GPT2 inh: inactive; HEK cytotox: -8.4%[230 µM]

What do the screens show for `C#CCNC(=O)c1nc(-c2ccc(Cl)cc2)c2ccccn12`?
NPR1 antag: -0.8%[70.6 µM]; Luciferase inh: 44.7µM*; 3T3 cytotox: inconclusive; GPT2 inh: inactive; HEK cytotox: inconclusive

Results for Cc1noc2c(-c3cccnc3)cc(-c3cccs3)nc12 ?
NPR1 antag: -4.0%[70.6 µM]; Luciferase inh: inactive; 3T3 cytotox: inconclusive; GPT2 inh: -25.5%[88.5 µM]; HEK cytotox: inconclusive

Results for CN1CCC(N[C@H]2C[C@@H](Cc3cc(CN(C)Cc4ccccc4)on3)C2(C)C)CC1 ?
NPR1 antag: -17.6%[70.6 µM]; Luciferase inh: inactive; 3T3 cytotox: 28.2µM*; GPT2 inh: 1.5%[88.5 µM]; HEK cytotox: 39.8µM*

Results for COCc1cc(C[C@@H]2C[C@H](NCc3cccnc3)C2(C)C)no1 ?
NPR1 antag: -0.4%[70.6 µM]; Luciferase inh: inactive; 3T3 cytotox: -16.3%[138 µM]; GPT2 inh: -4.2%[88.5 µM]; HEK cytotox: -16.7%[172 µM]

What do the screens show for `COc1ccc(C(=O)NC2CCN(c3cc(-c4ccc(F)cc4)[nH]n3)C2)cc1` (configuration not stated)?
NPR1 antag: -13.5%; Luciferase inh: inactive; 3T3 cytotox: inconclusive; GPT2 inh: inconclusive; HEK cytotox: inconclusive

How did Cc1nn(-c2ccc(C(F)(F)F)cc2)c(C)c1[C@@H]1C=C[C@@H](NC(=O)CC2(CC(=O)O)CCCC2)C1 do in these assays?
NPR1 antag: 4.8%; Luciferase inh: inactive; 3T3 cytotox: inconclusive; GPT2 inh: 0.1%; HEK cytotox: -21.8%

Results for O=C(Cc1ccsc1)N1CC(Oc2ccccc2-c2nc(-c3ccccc3)no2)C1 ?
NPR1 antag: -1.0%; Luciferase inh: inconclusive; 3T3 cytotox: 35.5µM*; GPT2 inh: inactive; HEK cytotox: inconclusive

How did COC(=O)CNC(=O)c1nn(C)c2nc(-c3ccccc3OC)ccc12 do in these assays?
3T3 cytotox: -28.9%; GPT2 inh: -3.1%; HEK cytotox: 0.8%

Results for CC1=C[C@@H](CN2CCN(CCO)CC2)[C@H](C(C)C)C[C@H]1Cc1nnc(-c2ccc([N+](=O)[O-])cc2)o1 ?
NPR1 antag: -2.9%; Luciferase inh: inactive; 3T3 cytotox: inconclusive; GPT2 inh: -1.7%; HEK cytotox: inconclusive

Results for COc1cccc(-c2ccccc2NC(=O)C2CCN(Cc3ccc(F)cc3)CC2)c1 ?
NPR1 antag: -25.5%; Luciferase inh: inactive; 3T3 cytotox: 22.4µM*; GPT2 inh: 3.7%; HEK cytotox: 31.6µM*

Results for Cc1ccccc1CN1Cc2nc(-c3ccccc3)ccc2OCC1=O ?
NPR1 antag: -5.9%[70.6 µM]; Luciferase inh: inactive; 3T3 cytotox: inconclusive; GPT2 inh: -22.6%[88.5 µM]; HEK cytotox: 89.1µM*

How did O=C(CN1C(=O)NC2(CCOCC2)C1=O)Nc1ccc(Cl)cc1 do in these assays?
NPR1 antag: 18.2%; Luciferase inh: inactive; 3T3 cytotox: -15.7%; GPT2 inh: inactive; HEK cytotox: -2.1%

Results for c1ccc(CNc2cc3c(cn2)CN(Cc2cccnc2)CCN3)cc1 ?
NPR1 antag: -13.1%[70.6 µM]; Luciferase inh: inactive; 3T3 cytotox: -68.2%[138 µM]; GPT2 inh: inactive; HEK cytotox: -66.1%[172 µM]

Results for Cc1cnc(C2CCN(CC3CCCCC3)C2)n1Cc1ccccc1 (configuration not stated) ?
3T3 cytotox: 20µM*; GPT2 inh: inconclusive; HEK cytotox: 22.4µM*

What do the screens show for `COc1ccc(-c2nc(CN3CCC(CO)CC3)c(C)o2)c2ccccc12`?
NPR1 antag: 8.5%; Luciferase inh: inactive; 3T3 cytotox: inconclusive; GPT2 inh: inactive[11.5 µM]; HEK cytotox: 20µM*

How did COc1ccc(N2CC3CCC(C2)N3Cc2ccc(C#N)cc2)cc1 do in these assays?
3T3 cytotox: -20.7%; GPT2 inh: 10µM*; HEK cytotox: -27.9%

What do the screens show for `COCCNC(=O)N1CCCC(c2noc(COc3ccccc3)n2)C1` (configuration not stated)?
NPR1 antag: -12.7%; Luciferase inh: inactive; 3T3 cytotox: -17.0%; GPT2 inh: inactive; HEK cytotox: -13.1%

What do the screens show for `O=C1CC(c2ccccc2)N(C(=O)CNS(=O)(=O)c2ccc3c(c2)CCC3)CCCCCN1` (configuration not stated)?
NPR1 antag: 0.8%; Luciferase inh: inactive; 3T3 cytotox: -27.1%; GPT2 inh: 3.0%; HEK cytotox: inconclusive

Results for Cc1cc(=O)n(CC(=O)Nc2ccccc2)c(N2CCc3ccccc3C2)n1 ?
NPR1 antag: -16.8%; Luciferase inh: inactive; 3T3 cytotox: inconclusive; GPT2 inh: -5.7%; HEK cytotox: 31.6µM*

Results for O=C(NC[C@@H]1CCCN1)C1CCN(c2nc(-c3ccccc3)nc3c2CCC3)CC1 ?
NPR1 antag: -6.4%; Luciferase inh: inactive; 3T3 cytotox: 22.4µM*; GPT2 inh: -4.4%; HEK cytotox: 31.6µM*

Results for O=C(C[C@@H]1CCNC[C@@H]1Cc1cc(-c2ccc(F)cc2)on1)NCc1ccco1 ?
NPR1 antag: -13.4%[70.6 µM]; Luciferase inh: inactive; 3T3 cytotox: inconclusive; GPT2 inh: -0.4%[88.5 µM]; HEK cytotox: inconclusive

Results for Cn1cc(CC(=O)N2CCCc3ncc(C(=O)NCCc4ccccn4)cc32)c2ccccc21 ?
NPR1 antag: -5.8%; Luciferase inh: inactive; 3T3 cytotox: inconclusive; GPT2 inh: 3.6%; HEK cytotox: inconclusive

What do the screens show for `Cc1c(Cl)cccc1NC(=O)C[C@H]1NC(=O)c2ccccc2NC1=O`?
NPR1 antag: 1.6%; Luciferase inh: inactive; 3T3 cytotox: inconclusive; GPT2 inh: 1.9%; HEK cytotox: 44.7µM*

How did Oc1ccccc1CN1CC(CNc2cccnc2)C2(C1)CN(c1ccccc1)C2 (configuration not stated) do in these assays?
NPR1 antag: -22.9%[70.6 µM]; Luciferase inh: inactive; 3T3 cytotox: inconclusive; GPT2 inh: -20.3%[88.5 µM]; HEK cytotox: 63.1µM*

Results for Cc1nn(-c2ccc(C(F)(F)F)cc2)c(C)c1[C@@H]1C=C[C@@H](NC(=O)Nc2ccccc2)C1 ?
NPR1 antag: inconclusive; Luciferase inh: 12.6µM*; 3T3 cytotox: 31.6µM*; GPT2 inh: inactive; HEK cytotox: 50.1µM*
